# Only some compounds are listed: those with a hit (about 21% of all), similar ones and a draw of the others.
# IL-1B inflam inh – qHTS for Inhibitors of Inflammasome Signaling: IL-1-beta AlphaLISA Primary Screen; 360,000 tested, 4.7% active; activity change, % at 57.5 µM; THP-1 LPS/ATP IL-1B secretion, AlphaLISA, 16 h; stronger effect = lower value; in the data active means activity change below about -50%; inconclusive means mostly about -30% to -49%
#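 Secreted IL-1B measured by AlphaLISA bead assay after 16 h compound exposure of THP-1 cells; compounds (final up to 57.5 uM) added 1 h before LPS (250 ng/mL) and ATP (1.25 mM) stimulation; lower signal means less secretion.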
# Gal4-VP16 FLuc – VP16 counterscreen qHTS for inhibitors of ROR gamma transcriptional activity | Drosophila S2 Gal4-VP16 UAS-luciferase, luminescence, 20 h | Potency, µM (highest dose often 53.6 µM), without a hit: top-dose activity, negative = inhibition, most hits filed as inhibitors | 310,000 tested, 3.5% active | AID 2546, 2010;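 further: Gal4-VP16 expression switched on by copper sulfate through the metallothionein promoter; potency means the concentration at half of the fitted maximal effect; nearly all actives have a fitted effect of over 50% in size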
# RORg inh – qHTS for inhibitors of ROR gamma transcriptional activity. 310,000 tested, 5.4% active. Nuclear receptor ROR-gamma (Mus musculus), P51450. Drosophila S2 Gal4-RORgamma UAS-luciferase reporter, 20 h. AID 2551, 2010. Potency, µM (doses to about 53.6 µM), for inactives: top-dose activity change, negative = inhibition, hits mostly inhibitors; further: potency means the concentration at half of the fitted maximal effect; nearly all actives have a fitted effect of over 60% in size
# Target sequence (P51450 whole entry, looked up, the tested form may be a part): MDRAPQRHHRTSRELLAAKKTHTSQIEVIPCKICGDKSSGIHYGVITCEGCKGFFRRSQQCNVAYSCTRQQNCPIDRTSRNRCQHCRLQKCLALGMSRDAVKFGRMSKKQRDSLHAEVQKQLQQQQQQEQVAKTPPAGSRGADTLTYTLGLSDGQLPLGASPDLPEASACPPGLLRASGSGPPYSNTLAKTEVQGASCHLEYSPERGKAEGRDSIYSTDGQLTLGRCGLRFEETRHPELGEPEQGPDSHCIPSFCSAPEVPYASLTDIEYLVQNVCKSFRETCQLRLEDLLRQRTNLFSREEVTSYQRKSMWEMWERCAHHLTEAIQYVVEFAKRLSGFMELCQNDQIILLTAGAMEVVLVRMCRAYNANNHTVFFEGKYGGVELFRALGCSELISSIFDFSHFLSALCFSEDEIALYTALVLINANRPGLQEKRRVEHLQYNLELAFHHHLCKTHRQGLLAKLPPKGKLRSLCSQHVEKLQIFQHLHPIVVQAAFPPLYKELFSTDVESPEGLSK
#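 Compounds are pin-transferred onto Drosophila Schneider cells expressing a copper-inducible Gal4–ROR gamma transactivation domain fusion. After 1 hr, copper sulfate is added to 700 uM final; luciferase is read 20 hr later.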
# ELG1 repair inh – qHTS screen for small molecules that inhibit ELG1-dependent DNA repair in human embryonic kidney (HEK293T) cells expressing luciferase-tagged ELG1; AID 504467, 2011; HEK293T ELG1-luciferase reporter, luminescence, 16 h; DNA damage induced by 5-fluorouridine; 330,000 tested, 2.3% active; Potency, µM (highest dose often 46.1 µM), for inactives: at the highest dose activity change, negative = inhibition, hits mostly inhibitors; further: potency means the concentration at half of the fitted maximal effect; nearly all actives have a fitted effect of over 55% in size
#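 Overnight (16 hr) co-exposure of 2,000 cells/well to 5-fluorouridine and compound at 37 °C preceded detection. Luciferase was quantified via ONE-Glo luminescence; loss of signal denotes inhibition.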
# TDP1 cell CPT – qHTS for Inhibitors of human tyrosyl-DNA phosphodiesterase 1 (TDP1): qHTS in cells in presence of CPT. AID 686979, 2013. chicken DT40 Tdp1-/-;hTDP1 cells + 20 nM CPT, ATP luminescence, 48 h. 420,000 tested, 12% active. Potency, µM (doses to about 46.2 µM), without a hit: at the top dose activity change, negative = growth inhibition, usual class: inhibitors; further: potency means the concentration at half of the fitted maximal effect; nearly all actives have a fitted effect of over 55% in size
#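 Chicken DT40 Tdp1-/- cells stably complemented with human TDP1 were seeded at 400 cells/well in medium containing 20 nM camptothecin, exposed to pin-transferred compounds, and grown at 37 °C for at least 48 hr. Viability was read as ATP luminescence.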
# TDP1 cell noCPT – qHTS for Inhibitors of human tyrosyl-DNA phosphodiesterase 1 (TDP1): qHTS in cells in absence of CPT. DT40 Tdp1-/- hTDP1 cells, no CPT, ATP luminescence, 48 h. Potency, µM (series often up to 46.2 µM), without a hit: at the top dose activity change, negative = growth inhibition, hits mostly inhibitors. 420,000 tested, 15% active. AID 686978, 2013; further: potency means the concentration at half of the fitted maximal effect; nearly all actives have a fitted effect of over 55% in size
#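 No-CPT arm: Tdp1-/-;hTDP1 DT40 cells (400/well) plus compounds, incubated ≥48 hr at 37 °C. Readout CellTiter-Glo luminescence.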
# * = called active by the depositor; ? = inconclusive; nt = no result given; ! = not confirmed by another sample; [ ] = remark or other dose. Unless noted, the call rests on the fitted dose curve; in most records, active means well fitted curve in the direction sought with a large enough effect; inconclusive means small, poorly fitted or top-dose-only effect, or another doubt; inactive means no such curve, though single readings can be large; an effect the other way counts as inactive or inconclusive. On the % scale 0 is the no-effect control and ±100 the full control effect.
SMILES,IL-1B inflam inh,Gal4-VP16 FLuc,RORg inh,ELG1 repair inh,TDP1 cell CPT,TDP1 cell noCPT
C[C@]12CCC(=O)C=C1CC[C@@H]1[C@@H]2CC[C@]2(C)C(=O)CC[C@@H]12,5.2,-12.5%,?,3.4%,?,18.4µM*!
COc1ccccc1Cn1c(SCC(=O)C(C)(C)C)nc2cc(C(=O)N3CCC4(CC3)OCCO4)ccc2c1=O,nt,1.1%[10 µM],9.4%,-23.1%,nt,nt
C[C@]12O[C@H](C[C@]1(O)CO)n1c3ccccc3c3c4c(c5c6ccccc6n2c5c31)CNC4=O,nt,5.62µM*,?,nt,0.299µM*,0.376µM*
CCc1ccc([C@H]2[C@@H]3C(=O)C[C@@H]4C(=O)N(Cc5ccccc5)C(=O)[C@@H]4[C@@H]3CN2S(=O)(=O)c2ccc(C)cc2)cc1,-14.6,nt,nt,nt,?,?
COC(=O)c1ccc(-c2nc(-c3ccc(Br)o3)no2)cc1,6.6,-2.5%,-30.3%,?,0.7%,-7.5%
COC(=O)C1=C(c2ccc(OC)c(OC)c2)C[C@@H]2CC[C@H]1N2C(=O)N1CCc2cc(OC)c(OC)cc2C1,-4.5,nt,nt,?,?,?
CCN(CC(=O)Nc1ccc(C#N)c(Cl)c1)CC(=O)NC(C)(C)C,-13.8,3.3%[10 µM],11.0%,-24.4%,?,23.1µM*
O=C1CN=C(c2ccccc2)c2c(sc3c2CCCC3)N1,28.9,-6.1%,-18.9%,-17.2%,?,?
CN1[C@@H](CC(=O)c2ccccc2)CCC[C@H]1C[C@H](O)c1ccccc1,-17.8,1.4%,24.1%,-1.9%,23.7µM*!,20.6µM*!
Cc1nc2ccccc2c(=O)n1-c1ccc(-c2ccccc2)cc1,4.5,2.4%,23.7%,?,?,?
COC(=O)[C@@]1(OC)C[C@@H]2O[C@@]1(C)n1c3ccccc3c3c4c(c5c6ccccc6n2c5c31)C(=O)N(C)C4,nt,-4.0%[10 µM],-7.8%[10 µM],nt,nt,nt
COc1cc2c(c3oc4cccc(O)c4c(=O)c13)C1C=CO[C@@H]1O2 (stereo partly specified),nt,10µM*,12.6µM*,nt,nt,nt
CCC1(OC(=O)CN)C(=O)OCc2c1cc1n(c2=O)Cc2cc3ccccc3nc2-1 (stereo unspecified),-98.4*,?,?,?,0.164µM*,0.0651µM*
CN1CCc2cc3c(c4c2[C@H]1Cc1ccccc1-4)OCO3,nt,-26.2%,-34.6%,nt,nt,nt
ClCCN(CCCl)c1ccc(/C=C/c2ccnc3ccccc23)cc1,nt,nt,nt,nt,3.98µM*,3.55µM*
O=C(NC(=O)c1c(F)cccc1F)Nc1ccc(Cl)c(Oc2ncc(C(F)(F)F)cc2Cl)c1,nt,-23.5%,-4.0%,nt,9.7%,-19.7%
Brc1ccc2c(c1)C(OC1CN3CCC1CC3)c1ccccc1CS2 (stereo unspecified),-79.7*,?,?,?,13µM*,5.17µM*
CC(=O)N1CCCc2cc(S(=O)(=O)N3CCCC(C(=O)Nc4cccc(F)c4)C3)ccc21 (stereo unspecified),2.1,-4.2%,?,-9.4%,?,?
Cc1ccc(Cn2cccc(C(=O)Nc3cc([N+](=O)[O-])ccc3C)c2=O)cc1,nt,nt,nt,nt,-16.5%,?
COC(=O)c1cccc(NC(=O)c2ccc(S(=O)(=O)N(C)c3ccccc3OC)cc2)c1,45.1,nt,nt,nt,16.4µM*,11.6µM*
O=C1NCN(c2ccccc2)C12CCN(CCCOc1ccc(F)cc1)CC2,nt,-2.3%,-0.5%,nt,?,23.1µM*
O=c1c2ccccc2nc(/C=C/c2ccccc2O)n1-c1ccc(Br)cc1,nt,nt,nt,nt,?,16.4µM*
CO[C@@H](C)[C@](O)(C(=O)OCC1=CCN2CC[C@@H](O)[C@H]12)C(C)C,nt,10.5%[17 µM],-3.4%[16.9 µM],nt,nt,nt
COc1ccc(NC(=O)CSc2oc(-c3cccs3)nc2S(=O)(=O)c2ccccc2)c(OC)c1,nt,nt,nt,nt,20.6µM*,23.1µM*
Cc1ccc(-n2c(/C=C\c3ccc(F)cc3)nc3ccccc3c2=O)cc1Cl,nt,nt,nt,nt,14.6µM*,16.4µM*

# Bioassay records: PubChem, National Center for Advancing Translational Sciences (NCATS)
